{"source": "PubChem BioAssay AID686978", "about": "(National Center for Advancing Translational Sciences (NCATS), 2013)", "note": "About 64,000 (15%) of roughly 420,000 compounds were called active. Roughly 27% stayed inconclusive and do not appear here. Not all results are given here. Unmarked numbers belong to inactive results. The call rests on the fitted dose curve; in most records, active means well fitted inhibition curve with a large enough effect; inconclusive means small, poorly fitted or top-dose-only effect; inactive means flat fitted curve, though single readings scatter. On the % scale 0 is the no-effect control and ±100 the full control effect; potency means the concentration at half of the fitted maximal effect."}
{"experiment": "qHTS for Inhibitors of human tyrosyl-DNA phosphodiesterase 1 (TDP1): qHTS in cells in absence of CPT; further: nearly all actives have a fitted effect of over 55% in size", "conditions": "DT40 Tdp1-/- hTDP1 cells, no CPT, ATP luminescence, 48 h; activity change, negative = growth inhibition: at 46.2 µM (top of the series)", "procedure,_shortened": "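Growth of hTDP1-complemented DT40 Tdp1-knockout cells is measured by ATP luminescence after at least 48 hr compound exposure at 37 °C, with DMSO substituting for the 20 nM CPT used in the parallel screen.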", "units": {"activity change, negative = growth inhibition": "%"}}
{"smiles": "O=C1NC(c2ccccc2)Oc2ccccc21", "note": "(stereo not drawn)", "activity change, negative = growth inhibition": -0.613}
{"smiles": "O=C(NCc1ccc(Cl)c(Cl)c1)c1cccnc1", "activity change, negative = growth inhibition": -24.1}
{"smiles": "O=C(NCCSc1ccccc1)c1ccco1", "activity change, negative = growth inhibition": -15}
{"smiles": "CC[n+]1cc(C)ccc1/C=C/c1ccc(N(C)C)cc1", "Potency": "0.0259 µM (active)"}
{"smiles": "CS(=O)(=O)N1CCN(C(=O)Cc2ccccc2)CC1", "activity change, negative = growth inhibition": -5.14}
{"smiles": "COc1ccc(-c2cc(-c3ccccc3)nc3c2COc2ccc(Cl)cc2-3)cc1", "activity change, negative = growth inhibition": -15.8}
{"smiles": "Cc1cccc(N2CC(C)Cn3c2nc2c3c(=O)n(CC(=O)OCc3ccccc3)c(=O)n2C)c1", "note": "(stereo not drawn)", "Potency": "13 µM (active)"}
{"smiles": "CCOC(=O)c1c(NC(=O)c2cccs2)sc(C)c1C", "activity change, negative = growth inhibition": -3.76}
{"smiles": "O=C(CSc1nnc(C2CC2)n1Cc1ccccc1)Nc1cccnc1Cl", "activity change, negative = growth inhibition": 6.73}
{"smiles": "CC1CCCCN1S(=O)(=O)c1ccc(C(=O)Nc2nnc(-c3cccs3)o2)cc1", "note": "(stereo not drawn)", "Potency": "5.8 µM (active)"}
{"smiles": "CC(C)c1ccc(Cn2c(COc3ccccc3)nc3ccccc32)cc1", "Potency": "20.6 µM (active)"}
{"smiles": "Cc1ccc(NC(=O)c2ccc(Oc3ncccn3)cc2)cc1", "activity change, negative = growth inhibition": -14}
{"smiles": "CCOC(=O)c1c(S(=O)(=O)N2CCCC(C(=O)NCc3ccc(F)cc3)C2)c(C)n(CC)c1C", "note": "(stereo not drawn)", "activity change, negative = growth inhibition": -20.8}
{"smiles": "CCCN1CCN(CCCNC(=O)c2ccc3nc(Cc4ccccc4)oc3c2)CC1", "activity change, negative = growth inhibition": -27.3}
{"smiles": "COCCNC(=O)CN(Cc1ccco1)C(=O)CCC(=O)Nc1nccs1", "activity change, negative = growth inhibition": 3.21}
{"smiles": "CN(Cc1cc2cc(F)ccc2[nH]1)Cc1nc(-c2cnccn2)no1", "activity change, negative = growth inhibition": -4.72}
{"smiles": "Cc1ccc(NC(=S)NC(=O)c2ccc(-c3ccccc3)cc2)cc1", "Potency": "4.61 µM (active)"}
{"smiles": "COc1ccc(C(=O)NCCn2nc(C)cc2C)cc1OC1CCN(C(C)=O)CC1", "activity change, negative = growth inhibition": -18.1}
{"smiles": "Cc1ccc(S(=O)(=O)N(C)C)cc1NC(=O)COC(=O)c1c(C)noc1C", "activity change, negative = growth inhibition": -6.14}
{"smiles": "Cc1ccc(NS(=O)(=O)c2ccc(-c3coc(C)n3)cc2)c(C)c1", "activity change, negative = growth inhibition": -28.1}
{"smiles": "COc1ccc(-c2ccc(C(=O)NCCN3CCOCC3)c3occc23)c(C)c1", "Potency": "20.6 µM (active)"}
{"smiles": "CCN(CC)Cc1c(C(=O)N/N=C/c2cccc(OCc3ccc(F)cc3)c2)nnn1-c1nonc1N", "activity change, negative = growth inhibition": 17.5}
{"smiles": "Cn1c(N2CCOCC2)c(C=O)c2ccccc21", "activity change, negative = growth inhibition": -2.65}
{"smiles": "C=C1C(=O)[C@]23C[C@H]1CCC2[C@@]1(C)C(C[C@@H]3O)[C@](C)(C(=O)O)CC[C@@H]1O", "note": "(stereo partly drawn)", "Potency": "6.51 µM (active)"}
{"smiles": "O=C(NCCc1ccccn1)c1cc(C(=O)C2CCCCC2)c[nH]1", "activity change, negative = growth inhibition": -23.5}
{"smiles": "COc1ccc(CCNC(=O)c2ccc(CS(=O)(=O)c3ccc(Br)cc3)o2)cc1OC", "Potency": "14.6 µM (active)"}
{"smiles": "O=C(Nc1ccccc1Cl)c1ccc2nsnc2c1", "activity change, negative = growth inhibition": -17.8}
{"smiles": "O=C(CNC(=O)c1n[nH]c2ccccc12)Nc1cc(Cl)ccc1Cl", "activity change, negative = growth inhibition": -26}
{"smiles": "CCOC(=O)C(NC(C)=O)C(=O)Nc1ccc(OC)cc1", "note": "(stereo not drawn)", "activity change, negative = growth inhibition": -3.87}
{"smiles": "CCOCCCNC(=O)C(NC(=O)c1ccc(=O)[nH]c1)c1ccc(C)cc1", "note": "(stereo not drawn)", "activity change, negative = growth inhibition": -13.8}
{"smiles": "Cc1cc(C)cc(OCC(=O)Nc2nc3ccc([N+](=O)[O-])cc3s2)c1", "activity change, negative = growth inhibition": -24.8}
{"smiles": "Cc1ccc(N2CC(C(=O)Nc3ccc(N(C)C)cc3)CC2=O)cc1Cl", "note": "(stereo not drawn)", "activity change, negative = growth inhibition": -9.28}
{"smiles": "CCCCCC(=O)N1CCN(S(=O)(=O)c2ccc3c(c2)OCCCO3)CC1", "activity change, negative = growth inhibition": -29}
{"smiles": "O=S1(=O)C=C(SCCN2CCCC2)c2ccccc21", "activity change, negative = growth inhibition": -17.4}
{"smiles": "O=C(CC1(O)C(=O)N(CN2CCOCC2)c2ccccc21)c1ccccc1", "note": "(stereo not drawn)", "activity change, negative = growth inhibition": -27.9}
{"smiles": "Cc1ccc(NC(=O)CSCC(=O)Nc2sccc2C#N)cc1", "activity change, negative = growth inhibition": 1.64}
{"smiles": "O=C(Nc1cccc(S(=O)(=O)NC2=NCCC2)c1)C1CCCCC1", "activity change, negative = growth inhibition": 21.7}
{"smiles": "O=C1c2ccccc2C(=O)c2c1cccc2N1CCN(Cc2ccccc2)CC1", "Potency": "18.4 µM (active)"}
{"smiles": "CN(Cc1ccc2nsnc2c1)Cc1nc(Cc2cccc(F)c2)no1", "activity change, negative = growth inhibition": 7.53}
{"smiles": "CCOc1ccc(-c2nonc2NC(=O)c2oc3ccc(C)cc3c2C)cc1OCC", "activity change, negative = growth inhibition": -16.5}
{"smiles": "CCCc1cc(=O)[nH]c(SCc2ccc(C#N)cc2)n1", "activity change, negative = growth inhibition": -8.85}
{"smiles": "Cc1cccc(C(=O)N2CCc3c([nH]c4ccccc34)C2CC(C)C)n1", "note": "(stereo not drawn)", "activity change, negative = growth inhibition": -16.7}
{"smiles": "CCCNC(=O)C1(C)CCN1C(=O)Cc1ccc(-c2ccccc2)cc1", "note": "(stereo not drawn)", "Potency": "9.2 µM (active)"}
{"smiles": "Cc1cc(Br)ccc1NC(=O)c1sc2ncn(CC(=O)N3CCN(c4ccccn4)CC3)c(=O)c2c1C", "activity change, negative = growth inhibition": -15.7}
{"smiles": "CC(=O)C1C(c2cccc(Oc3ccccc3)c2)NC(=O)NC1(O)C(F)(F)F", "note": "(stereo not drawn)", "activity change, negative = growth inhibition": -25.6}
{"smiles": "FC(F)(F)c1ccnc(Oc2ccc(C3=NCCS3)cc2)c1", "activity change, negative = growth inhibition": -5.22}
{"smiles": "O=C1CCC(C(=O)Nc2ccc(OC(F)F)cc2)N1", "note": "(stereo not drawn)", "activity change, negative = growth inhibition": -6.43}
{"smiles": "CCc1ccc(-n2nnc(-c3nc(-c4ccccc4)no3)c2C)cc1", "activity change, negative = growth inhibition": 3.01}
{"smiles": "COc1ccc(C(=O)O/N=C(\\N)c2ccccn2)cc1[N+](=O)[O-]", "activity change, negative = growth inhibition": -20.5}
{"smiles": "COc1cc(NC(=O)c2cc(-c3ccc(F)cc3OC(C)C)n[nH]2)cc(OC)c1OC", "Potency": "11.6 µM (active)"}
{"smiles": "CSc1ccc(S(=O)(=O)N2CCC(C(=O)NCc3ccncc3)CC2)cc1", "activity change, negative = growth inhibition": -13.1}
{"smiles": "Cc1cc(C)cc(OCC(=O)Nc2c(C(=O)c3ccccc3)oc3ccccc23)c1", "activity change, negative = growth inhibition": 3.8}
{"smiles": "O=S1(=O)CC(N2CCN(CCO)CC2)CN1Cc1cn(Cc2ccc(Cl)cc2)nn1", "note": "(stereo not drawn)", "activity change, negative = growth inhibition": -19.6}
